Bioassay records as filed in PubChem BioAssay.
Shown are actives, neighbours in structure and some others; about 1% of the full set was active somewhere.
TrxR1 inh: blocks rat thioredoxin reductase 1; recombinant rTrxR1, NADPH fluorescence consumption, selenite substrate; Potency, µM (titrated, usually from 114 µM), without a hit: at the highest dose activity change, negative = inhibition, actives largely listed as inhibitors; hit rate 1% among 390,000; AID 588453; note: nearly all actives have a fitted effect of over 65% in size
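Rat TrxR1 (90 nM in the dispensed reagent) was pre-reduced with 400 uM NADPH for 5 min at room temperature, then incubated with compound for 15 min. After 400 uM selenite was added, NADPH fluorescence (Ex 340/Em 450 nm) was followed for 8 min.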
GALK inhibitor: blocks human galactokinase activity | P51570 | Purified GALK, Kinase-Glo residual ATP luminescence | Potency, µM (top dose mostly 57.5 µM), without a hit: at the top dose activity change, negative = inhibition, hits mostly inhibitors | hit rate 0.007% among 270,000 | AID 1868
Target sequence (P51570 whole entry, looked up): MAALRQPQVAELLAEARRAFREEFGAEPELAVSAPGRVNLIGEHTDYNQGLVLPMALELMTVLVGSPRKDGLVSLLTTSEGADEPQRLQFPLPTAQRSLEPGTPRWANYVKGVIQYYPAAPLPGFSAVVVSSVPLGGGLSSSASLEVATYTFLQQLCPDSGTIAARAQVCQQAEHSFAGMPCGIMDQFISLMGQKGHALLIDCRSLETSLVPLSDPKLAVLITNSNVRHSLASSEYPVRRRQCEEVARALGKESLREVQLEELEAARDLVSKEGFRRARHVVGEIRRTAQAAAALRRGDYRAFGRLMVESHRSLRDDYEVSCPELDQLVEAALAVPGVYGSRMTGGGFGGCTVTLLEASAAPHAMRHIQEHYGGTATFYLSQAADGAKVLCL
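Quantitative HTS: GALK 5 nM, ATP 35 uM, galactose 100 uM, 1 h room temperature, then luciferase-based ATP detection.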
Eya2 phos inh: blocks the phosphatase activity of human Eya2; hit rate 0.006% among 330,000; O00167; recombinant Eya2, OMFP fluorescence dephosphorylation (OMFP is methylfluorescein phosphate); Potency, µM (titrated, usually from 76.9 µM), inactives show top-dose activity, negative = inhibition, most hits filed as inhibitors; AID 488837
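Eya2 protein (added as 0.2 uM solution) was preincubated with compound for 10 min at ambient temperature in 50 mM HEPES pH 7.5, 50 mM NaCl, 5 uM MgCl2, 0.05% BSA, 1 mM DTT. OMFP (added at 50 uM) then reacted 10 min; fluorescence read at 485/525 nm.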
TrxR1 substrate: is turned over as a substrate by rat TrxR1; O89049; purified TrxR1 substrate turnover, NADPH consumption readout; Potency, µM (top dose mostly 114 µM), for inactives: top-dose activity change, negative = substrate turnover; hit rate 0.01% among 390,000; note: nearly all actives have a fitted effect of over 50% in size
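Rat TrxR1, dispensed at 90 nM, was prereduced with 400 uM NADPH (final) for 5 min at ~22 deg C, then incubated with compound 15 min before 400 uM selenite. A first-read NADPH fluorescence drop versus no-compound background flagged substrates.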
RGS4 inhibitor: inhibitors of human regulator of G protein signaling 4. P49798. Transcreener GDP fluorescence polarization, RGS4-accelerated GTP hydrolysis. Potency, µM (highest dose often 114 µM), inactives show at the top dose activity change, negative = inhibition, usual class: inhibitors. hit rate 0.039% among 390,000; note: nearly all actives have a fitted effect of over 75% in size
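MLSMR compounds (23 nl, pin-transferred) preincubated 10 min at room temperature with a 500nM (2x) first reagent, then RGS4 at 900nM (2x) plus Transcreener GDP mix added; fluorescence polarization (620/688 nm) read before and after 90 min at 30 °C.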
USP2a block: blocks human ubiquitin-specific protease USP2a. Potency, µM (series often up to 38.3 µM), inactives show top-dose activity change, negative = inhibition, hits mostly inhibitors. hit rate 0.01% among 330,000. USP2 core, Ub-CHOP2 coupled fluorogenic reporter, 485/531. AID 463254. O75604;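 note: plate controls were DMSO wells for no effect and full inhibition by NEM control for full effect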
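Cell-free coupled assay: 10nM USP2 core preincubated 30min RT with compound in Tris-HCl pH 8.0/CaCl2/CHAPS buffer, then 25nM Ub-CHOP2 and 25nM reporter substrate; fluorescence (Ex 485/Em 531) read after 60min RT, normalized to NEM inhibition, concentration-response curves fitted.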
The depositor's hits bear a star; ? = inconclusive; / = not tested or not shown; [ ] = another dose, or the depositor's remark. Calls come from the whole dose curve; as a rule, active = well fitted curve in the direction sought with a large enough effect; inconclusive = small, poorly fitted or top-dose-only effect, or another doubt; inactive = no such curve, though single readings can be large; an effect the other way counts as inactive or inconclusive. Unless noted, % is set by controls: 0 for no effect and ±100 for the full control effect; potency is the fitted concentration of half-maximal effect.

SMILES	TrxR1 inh	GALK inhibitor	Eya2 phos inh	TrxR1 substrate	RGS4 inhibitor	USP2a block
Cc1ccc(-c2ccc(/C=N/N=C3/NC(=O)C(CC(=O)O)S3)o2)c([N+](=O)[O-])c1 (stereo not drawn)	-32%	-8%	20%	?	-31%	-1%
CCOC(=O)CSc1nnc(NCC(=O)OC(C)C)c(=O)[nH]1	1.8µM*	0%	3%	-3%[57.1 µM]	-35%[11.4 µM]	2%
O=C(Nc1ccc(Cl)cc1Cl)[C@@H]1CC=C[C@@H]2CCN(C3CC3)C(=O)[C@@H]21	2%	/	/	7%	/	/
CCN(CC)C(=O)OCCc1cc2ccccc2c(=O)o1	40µM*	/	3%	9%	-12%	0%
Cc1ccc(NC(=O)CSc2nnc(-c3ccco3)c(-c3ccco3)n2)cc1	1µM*	5%	5%	-13%	?	0%
COc1ccc(C(=O)CSc2nnc(-c3ccco3)n2C)cc1	?	1%	17%	-1%[57.1 µM]	-20%	3%
O=C(CSC1=NS(=O)(=O)c2ccccc21)Nc1ccccc1	7.9µM*	2%	1%	6%[57.1 µM]	?	-6%
Cc1ccc(CNC(=O)C2CCC(=O)N(Cc3cccc(C(F)(F)F)c3)C2)o1 (stereo not drawn)	35µM*	/	/	8%	-37%	/
CC(NC(=O)OC(C)(C)C)C(=O)Oc1ccc2ccc(=O)oc2c1 (stereo not drawn)	?	1%	2%	46%[57.1 µM]	3%	-2%
CCCN1CNc2c(c(=O)[nH]c(=S)n2CCc2c(C)cccc2C)C1	-9%	/	/	3%	-17%	/
Cc1c(CC(=O)NCCCO)c(=O)oc2cc3c(cc12)CCC(C)(C)O3	56µM*	/	-2%	384%	1%	-7%
Cc1cc(C)cc(NC(=O)CN2C(=O)c3ccccc3Sc3ncccc32)c1	17%	/	/	-1%	1%	/
CCCCOc1cccc(C(=O)NC(=S)Nc2cccnc2)c1	25µM*	3%	-5%	-12%	-36%	1%
O=C(CSc1oc(-c2ccco2)nc1S(=O)(=O)c1ccc(F)cc1)NCC1CCCO1 (stereo not drawn)	16µM*	0%	-6%	5%	-17%	-1%
C=C1C=C(C(F)F)n2ncc(C(=O)N3CCN(c4ccccc4)CC3)c2N1	-2%	/	/	0%	/	/
C=C(CN(C)C)C(=O)c1cc(C)ccc1C	1.8µM*	/	/	9%[57.1 µM]	?	/
Cc1ccccc1CNC(=O)Nc1ccc2c(c1)N(C)C(=O)c1ccccc1S2	12%	/	/	7%	-24%	/
O=c1[nH]cc(C#Cc2ccccc2)c2ncncc12	-2%	/	/	-1%	12%	/
C[C@@H]1[C@H](c2ccccc2)OCCS(=O)(=O)N1Cc1ccccc1F	12%	/	/	-6%	/	/
COc1ccc(S(=O)(=O)CCC(=O)N2CCN(c3ccc([N+](=O)[O-])cc3)CC2)cc1	2%	-2%	-3%	-4%	-9%	0%
CC(C)Sc1ncc(Cl)c(C(=O)Nc2nnc(C(C)C)s2)n1	15%	/	/	-2%	3%	/
